# Data published in PubChem BioAssay (EPA / NIEHS).
# Records with an inconclusive call do not appear. Active and inactive are the calls of the source. How the source made its calls, unless noted: active means hit-call score of the fitted dose curve at least 0.9, where 1 is the maximum; inactive means score below 0.9.
# Assays:
# [1] = IUF_NPC1_viability_72hr: Viability Assessment at 72 hours in the Leibniz Research Institute for Environmental Medicine (IUF) Neural Progenitor Cell Proliferation Assay (NPC1) (AID 2284209)
# Procedure, shortened: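 Human fetal-cortex neural progenitor spheres (0.25–0.35 mm, one per well) grown in EGF/FGF proliferation medium at 37C, pH 7.2-7.6, exposed 72 h without renewal; viability read as alamar blue resazurin-to-resorufin fluorescence relative to DMSO.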
# [2] = CCTE_Mundy_HCI_Cortical_Synap_Neur_Matur_NeuriteSpotCountPerNeuriteLength: CCTE's Synaptogenesis and Neurite Maturation Assay in rat cortical cells for Neurite Spot Count per Neurite Length, Mundy Lab (AID 2284210)
# Procedure, shortened: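 Rat primary cortical cultures, AraC added at DIV 5 to suppress glia; chemical exposure from DIV 7 to DIV 12. Fixed cells stained for MAP2 and synaptophysin plus Hoechst; synaptophysin puncta per neurite length quantified by high-content imaging, relative to DMSO.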
# [3] = CCTE_Mundy_HCI_Cortical_NOG_NeuriteLength: CCTE's Neurite Outgrowth Assay in rat cortical cells for Neurite Length, Mundy Lab (AID 2284213)
# Procedure, shortened: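 Neurite length was read by high-content imaging of βIII-tubulin-labelled neurites in rat primary cortical cultures. Activity was fitted relative to DMSO.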
# [4] = CCTE_Mundy_HCI_Cortical_Synap_Neur_Matur_NeuriteLength: CCTE's Synaptogenesis and Neurite Maturation Assay in rat cortical cells for Neurite Length, Mundy Lab (AID 2284214)
# Procedure, shortened: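 Rat primary cortical cells were plated, treated with AraC at DIV 5 to arrest glial growth, then chemical-dosed with media change at DIV 7 through DIV 12. Fixed cells stained for MAP2, synaptophysin and Hoechst; neurite length quantified by high-content imaging.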
# [5] = CCTE_Mundy_HCI_Cortical_Synap_Neur_Matur_NeuriteSpotCountPerNeuron: CCTE's Synaptogenesis and Neurite Maturation Assay in rat cortical cells for Neurite Spot Count per Neuron Count, Mundy Lab (AID 2284215)
# Procedure, shortened: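 Rat primary cortical cultures given AraC at DIV 5, dosed from DIV 7 to DIV 12 with media change. Fixed, stained for MAP2, synaptophysin and Hoechst; neurite-associated synaptophysin puncta per neuron quantified by high-content imaging versus DMSO.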
# [6] = CCTE_Mundy_HCI_Cortical_Synap_Neur_Matur_SynapseCount: CCTE's Synaptogenesis and Neurite Maturation Assay in rat cortical cells for Synapse Count, Mundy Lab (AID 2284218)
# Procedure, shortened: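 Rat primary cortical cells in 96-well plates received AraC at DIV 5 and were dosed with chemicals at DIV 7 with media change, through DIV 12 (288.33 h). Synapses per neuron counted by high-content imaging of MAP2/synaptophysin/Hoechst staining, versus DMSO baseline.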
# [7] = CCTE_Mundy_HCI_hN2_NOG_NeuriteCount: CCTE's Neurite Outgrowth Assay in human hN2 cells for Neurite Count, Mundy Lab (AID 2284219; active means hit-call score of the fitted dose curve at least 0.9, where 1 is the maximum)
# Procedure, shortened: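 In this morphology assay, hNP1-derived neurons received test chemical 2 h post-plating and were fixed two days later in warm paraformaldehyde/sucrose containing Hoechst 33342. Neurites, labelled by rabbit anti-βIII-tubulin (1:800) and Alexa Fluor-488 (1:500), were counted automatically.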
# [8] = CCTE_Mundy_HCI_hN2_NOG_NeuriteLength: CCTE's Neurite Outgrowth Assay in human hN2 cells for Neurite Length, Mundy Lab (AID 2284220; active means hit-call score of the fitted dose curve at least 0.9, where 1 is the maximum)
# Procedure, shortened: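 Read-out is neurite length from high-content imaging of βIII-tubulin/Alexa Fluor-488-labelled neurons, referenced to DMSO controls.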
# [9] = CCTE_Mundy_HCI_hN2_NOG_NeuronCount: CCTE's Neurite Outgrowth Assay in human hN2 cells for Neuron Count, Mundy Lab (AID 2284221; active means hit-call score of the fitted dose curve at least 0.9, where 1 is the maximum)
# Procedure, shortened: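 Read-out is the number of betaIII-tubulin-positive neurons imaged by automated high-content analysis, with DMSO as negative control.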
# [10] = CCTE_Mundy_HCI_Cortical_Synap_Neur_Matur_CellBodySpotCount: CCTE's Synaptogenesis and Neurite Maturation Assay in rat cortical cells for Cell Body Spot Count, Mundy Lab (AID 2284223)
# Procedure, shortened: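 Primary rat cortical cultures, AraC added at DIV 5; dosed DIV 7 through DIV 12 […]. Fixed, stained for MAP2 and synaptophysin with Hoechst; cell body-associated synaptophysin puncta per neuron counted by high-content imaging, loss vs DMSO.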
# [11] = UKN2_HCS_IMR90_cell_viability: Viability Assessment in the University of Konstanz (UKN) Leist Lab Neural Crest Cell Migration Assay in human induced IMR90 Pluripotent Stem Cells (UKN2) (AID 2284233);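 further: viability of neural crest cells differentiated from IMR90 iPSC measured by calcein-AM fluorescence imaging; cells exposed to compound for 24 h after a 24 h migration phase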
# Procedure, shortened: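 Neural crest cells derived from IMR90 iPSC migrate into a stopper-free zone for 24 h in EGF/FGF medium, then are exposed to compound for 24 h. Viability assessed by calcein-AM and Hoechst staining with high-content imaging, fitted bidirectionally versus DMSO.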
# [12] = CCTE_Mundy_HCI_Cortical_NOG_NeuronCount: CCTE's Neurite Outgrowth Assay in rat cortical cells for Neuron Count, Mundy Lab (AID 2284236; active means hit-call score of the fitted dose curve at least 0.9, where 1 is the maximum;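 further: neurons counted by imaging betaIII-tubulin and Hoechst stained cortical cells; cells exposed to compound for about 48 hours before fixation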)
# Procedure, shortened: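 Read-out: neuron number by high-content imaging of betaIII-tubulin (Alexa Fluor-488) and Hoechst-labelled rat primary cortical cells.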
# [13] = CCTE_Mundy_HCI_hNP1_Casp3_7: CCTE's Caspase-Glo 3/7 Assay in human neuroprogenitor cells for Apoptosis, Mundy Lab (AID 2284240)
# Procedure, shortened: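 Luminescent caspase-3/7 readout, 26.5 h post-dose, in human neural progenitor cells from WA09 embryonic stem cells. Cells grew 40–44 h at 37 °C, 5% CO2 before chemical addition. Activity analysed as signal increase over DMSO baseline.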
# [14] = IUF_NPC2c_oligodendrocyte_migration_120hr: Leibniz Research Institute for Environmental Medicine (IUF) 120-hour Neural Progenitor Cell Migration Assay for Oligodendrocyte Migration (NPC2c) (AID 2284297);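 further: O4-positive oligodendrocyte migration distance divided by radial glia migration distance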
# Procedure, shortened: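 Human fetal neural progenitor spheres (0.3 mm) are plated on poly-D-lysine/laminin in N2 differentiation medium and exposed for 120 h, with half-medium renewal at day 3. Oligodendrocyte (O4+) migration distance comes from ICC imaging, normalised to radial glia migration.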
# [15] = IUF_NPC2a_radial_glia_migration_120hr: Leibniz Research Institute for Environmental Medicine (IUF) 120-hour Neural Progenitor Cell Migration Assay for Radial Glia Migration (NPC2a) (AID 2284298)
# Procedure, shortened: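 Human fetal-cortex neural progenitor spheres (0.3 mm) plated on poly-D-lysine/laminin in N2 differentiation medium, exposed 120 h at 37C with half-medium renewal at day 3. Radial glia migration distance (um) measured from Hoechst-stained nuclei images; DMSO baseline.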
# [16] = IUF_NPC2a_radial_glia_migration_72hr: Leibniz Research Institute for Environmental Medicine (IUF) 72-hour Neural Progenitor Cell Migration Assay for Radial Glia Migration (NPC2a) (AID 2284299)
# Procedure, shortened: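 Human fetal cortex (GW 16-19) neural progenitor spheres, 0.3 mm, plated on poly-D-lysine/laminin in N2 differentiation medium with compound from day 0. Radial glia migration distance (um, sphere core edge to migration edge) measured manually in four directions on 72 h brightfield images; well mean used.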
# [17] = IUF_NPC2b_neuronal_migration_120hr: Leibniz Research Institute for Environmental Medicine (IUF) 120-hour Neural Progenitor Cell Migration Assay for Neuron Migration (NPC2b) (AID 2284300)
# Procedure, shortened: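 0.3 mm hNPC spheres on poly-D-lysine/laminin in N2 differentiation medium exposed 120 h, half-medium refresh day 3; 7 concentrations, DMSO max 0.1%. Neuron (TUBB3) distance from sphere core by ICC imaging, normalised to radial glia migration.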
# [18] = IUF_NPC3_neuronal_differentiation_120hr: Leibniz Research Institute for Environmental Medicine (IUF) 120-hour Neuronal Differentiation Assay (NPC3) (AID 2284301)
# Procedure, shortened: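 Human fetal (GW 16-19) neural progenitor spheres (0.3 mm) plated on poly-D-lysine/laminin in N2 differentiation medium, exposed 120 h at 37C with half-medium renewal day 3; 7 concentrations. TUBB3+ cells as % of Hoechst nuclei, CNN-identified; DMSO baseline.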
# [19] = IUF_NPC4_neurite_length_120hr: Leibniz Research Institute for Environmental Medicine (IUF) 120-hour Neuronal Morphology Assay for Neurite Length (NPC4) (AID 2284302)
# Procedure, shortened: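 Human fetal neural progenitor spheres (0.3 mm) plated on poly-D-lysine/laminin in N2 differentiation medium, exposed from day 0 for 120 h with half-medium refresh at day 3, 37C. Mean neurite length (um) of TUBB3-positive neurons from skeletonized immunostaining images; DMSO ≤0.1%.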
# [20] = IUF_NPC2-5_cytotoxicity_72hr: Cytotoxicity Assessment at 72 hours in the Leibniz Research Institute for Environmental Medicine (IUF) Neural Progenitor Cell Migration and Differentiation Assay for Cytotoxicity (NPC2-5) (AID 2284306; active means hit-call score of the fitted dose curve at least 0.9, where 1 is the maximum;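 further: LDH release into supernatant measured by resorufin fluorescence marking membrane damage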)
# Procedure, shortened: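 Human fetal primary neural progenitor spheres (0.3 mm) plated on poly-D-lysine/laminin in N2 differentiation medium, exposed from day 0 at 37C. LDH-dependent resazurin-to-resorufin fluorescence in supernatant at 72 h; 7 concentrations, DMSO at most 0.1%.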
# [21] = IUF_NPC2-5_cytotoxicity_120hr: Cytotoxicity Assessment at 120 hours in the Leibniz Research Institute for Environmental Medicine (IUF) Neural Progenitor Cell Migration and Differentiation Assay (NPC2-5) (AID 2284307; active means hit-call score of the fitted dose curve at least 0.9, where 1 is the maximum)
# Procedure, shortened: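 Human fetal (GW 16-19) neural progenitor spheres (0.3 mm) plated on poly-D-lysine/laminin in N2 differentiation medium, exposed 120 h with half-medium renewal at day 3; 7 concentrations plus solvent control, DMSO ≤0.1%. LDH release in supernatant read by resorufin fluorescence.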
# [22] = IUF_NPC2-5_cell_number_120hr: Cell Number Assessment at 120 hours in the Leibniz Research Institute for Environmental Medicine (IUF) Neural Progenitor Cell Migration and Differentiation Assay (NPC2-5) (AID 2284308);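 further: count of Hoechst-stained nuclei in migration zone around plated human neural progenitor spheres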
# Procedure, shortened: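 Human fetal neural progenitor spheres (0.3 mm) plated on poly-D-lysine/laminin in N2 differentiation medium, exposed five days across 7 concentrations with half-medium refresh at day 3. Hoechst-positive nuclei counted in migration area at 120 h, relative to DMSO.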
# [23] = IUF_NPC2-5_viability_120hr: Viability Assessment at 120 hours in the Leibniz Research Institute for Environmental Medicine (IUF) Neural Progenitor Cell Migration and Differentiation Assay (NPC2-5) (AID 2284312)
# Procedure, shortened: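 Human fetal neural progenitor spheres (0.3 mm) plated on poly-D-lysine/laminin in N2 differentiation medium, exposed 120 h with half-medium refresh at day 3. Viability by alamar blue resazurin fluorescence; 7 concentrations, DMSO max 0.1%.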
structure (smiles),measurement,setting,value
CC(=O)[O-].CC(=O)[O-].O.O.O.[Pb+2],outcome,[1],inactive
same,outcome,[2],inactive
same,outcome,[3],inactive
same,outcome,[4],inactive
same,outcome,[5],inactive
same,outcome,[6],inactive
same,AC50,[7],2190 nM (active)
same,AC50,[8],2070 nM (active)
same,AC50,[9],12000 nM (active)
same,outcome,[10],inactive
same,outcome,[11],inactive
same,outcome,[12],inactive
same,outcome,[13],inactive
same,outcome,[14],inactive
same,outcome,[15],inactive
same,outcome,[16],inactive
same,outcome,[17],inactive
same,outcome,[18],inactive
same,outcome,[19],inactive
same,outcome,[20],inactive
same,outcome,[21],inactive
same,outcome,[22],inactive
same,outcome,[23],inactive
